Hits are enriched below; roughly 3.7% of the tested compounds scored in any of these assays.
Mtb FBA inh: inhibits M. tuberculosis FBA enzyme; P9WQA3; purified M. tuberculosis FBA, fluorescence read-out; inhibition, % at 1 µM; 360,000 tested, 2.3% active; AID 588726; in the data active means inhibition above about 27%;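 further: 0% = vehicle and 100% = reference inhibitor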
Target sequence (P9WQA3 whole entry, looked up): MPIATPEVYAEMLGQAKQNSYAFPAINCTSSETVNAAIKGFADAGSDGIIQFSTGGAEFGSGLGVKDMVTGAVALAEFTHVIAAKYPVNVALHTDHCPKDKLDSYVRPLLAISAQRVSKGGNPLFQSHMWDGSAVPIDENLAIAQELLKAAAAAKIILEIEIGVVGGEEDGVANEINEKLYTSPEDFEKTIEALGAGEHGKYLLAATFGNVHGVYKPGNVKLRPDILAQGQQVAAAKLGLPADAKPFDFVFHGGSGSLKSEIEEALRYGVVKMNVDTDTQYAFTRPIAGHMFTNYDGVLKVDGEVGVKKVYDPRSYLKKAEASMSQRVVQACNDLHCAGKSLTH
Mtb bLac sens: beta-lactam sensitization of Mtb H37Rv; M. tuberculosis H37Rv growth with meropenem, percent inhibition; inhibition, % at 25 µM; 330,000 tested, 0.27% active; AID 434955; call rule not given here;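 further: growth measured after seven days incubation then overnight dye step; 0% = bacteria only wells and 100% = bacteria with antibiotic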
FadD28 binding: inhibitors of Mycobacterium tuberculosis FadD28 bisubstrate binding | 360,000 tested, 0.22% active | inhibition, % at 12.5 µM | FadD28 bisubstrate probe binding, fluorescence polarization; in the data active means inhibition above about 8.5%, passing the limit was not always enough
Rv3671c inh: Rv3671c (M. tuberculosis) protease inhibition; 320,000 tested, 0.048% active; P9WHR9; inhibition, % at 5.96 µM; in the data active means inhibition above about 38%;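 further: extracellular domain of Rv3671c used as enzyme; 0% = enzyme with DMSO and 100% = no enzyme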
GDH-TPI counter: counter-screen for M. tuberculosis FBA inhibitors: GDH-TPI coupled enzymes. GDH-TPI coupled enzyme counterscreen, NADH absorbance. inhibition, % at 4.8 µM. 360,000 tested, 1.2% active. AID 588335; in the data active means inhibition above about 30%;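 further: 0% = DMSO wells and 100% = wells lacking the enzyme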
UGM FP inh: blocks M. tuberculosis UGM enzyme | purified UGM, fluorescence polarization probe displacement | inhibition, % at 10 µM | 320,000 tested, 0.06% active | P9WIQ1; in the data active means inhibition above about 10%, passing the limit was not always enough
* hit, by the source's call; x = no result given; + = active, no number.

SMILES	Mtb FBA inh	Mtb bLac sens	FadD28 binding	Rv3671c inh	GDH-TPI counter	UGM FP inh
CN(C)c1ccc(/C=N\NC(=O)c2ccc(Cn3cc(Cl)cn3)cc2)cc1	0	10	-1	-2	35*	-2
Cc1ccc(S(=O)(=O)NN2C(=O)/C(=C/c3cccs3)SC2=S)cc1	-4	1	4	1	31*	-1
Cn1c(C(=O)N2COCC2(C)C)cc2c(=O)n3ccccc3nc21	+	-4	0	6	-4	0
CN1c2cccc3cccc(c23)N(C)C1c1cccs1	-1	-11	1	8	13	2
O=C(CNC(=O)c1ccccc1)NCCCSc1ccccc1	-3	2	-5	6	-5	3
Cc1ccc(-c2ccc(/C=N/N=C3/NC(=O)C(CC(=O)O)S3)o2)c([N+](=O)[O-])c1 (configuration not stated)	-4	-3	1	-59	36*	2
CC1(C)C=C(c2ccc(C=O)s2)CC(C)(C)N1	-1	-13	-2	1	40*	1
Cc1ccc(S(=O)(=O)NC(=O)C2(C)CCN2C(=O)c2ccccc2)nc1 (configuration not stated)	-2	x	0	x	7	x
CCOc1ccc(/C=C/C(=O)Nc2ccc(C(N)=O)cc2)cc1OC	5	1	-1	-14	51*	-2
COCCCn1c(=O)/c(=C\c2ccccc2OC(C)C)s/c1=C(/C#N)C(=O)Nc1ccc(C(=O)O)cc1	-2	x	-1	-18	19	15*
CN(C)c1ccc(C(=O)Nc2nc3c(s2)CCCC3)cc1	2	83	-3	-1	37*	0
O=C(Nc1cc2c3c(c1)CC(=O)N3CCC2)c1ccco1	-3	-12	-3	8	1	1
COCCN(C(=O)CCC(=O)Nc1ccccn1)C(C(=O)NCCC(C)C)c1ccc(F)cc1 (configuration not stated)	1	-5	-1	8	1	-2
CCCSC1=N/C(=C\c2ccc([N+](=O)[O-])o2)C(=O)S1	-11	x	12*	x	5	x
O=C(NCCN1C(=O)S/C(=C/c2cccnc2)C1=O)c1cccs1	0	-3	-2	-3	32*	2
CN1CCN(c2ccc(CNC(=O)C3(C)Cc4c(-c5ccc(C(N)=O)cc5)ccnc4O3)cc2)CC1 (configuration not stated)	-3	x	-3	x	-2	x
CC(=O)/C(=N/Nc1ccccc1)Sc1nnc(CCc2ccccc2)n1-c1ccccc1	3	5	-2	-15	32*	0
O=C(CC[C@H]1O[C@@H](n2ccc(=O)[nH]c2=O)[C@H](O)[C@@H]1O)N1CCN(Cc2cccc3ccccc23)CC1	3	x	-2	x	x	x
O=S(=O)(N/N=C\c1cccnc1)c1ccccc1	1	5	-1	3	5	-1
C1=C(c2ccccc2)Nc2nnnn2C1	87*	11	-1	-1	0	-1
C[C@H](CO)N1C[C@H](C)[C@H](CN(C)S(=O)(=O)c2ccccc2F)OCc2cnnn2CCCC1=O	-1	x	-1	x	4	x
C=CCn1c(O)c(N=NC(=O)CNC(=O)/C=C/c2ccc(OC)cc2)c2ccccc21	0	21	-3	-47	38*	1
COc1ccc(/C=N/NC(=O)c2ccc[nH]2)cc1	-2	-5	-5	2	32*	0
O=C1C=CN(Cc2ccccc2)C(c2ccccc2)C1 (configuration not stated)	-3	-10	0	-4	35*	4
Cc1c(C(=O)Nc2nc3ccccc3[nH]2)oc2ccccc12	8	95	0	1	33*	1
SMILES	Mtb FBA inh	Mtb bLac sens	FadD28 binding	Rv3671c inh	GDH-TPI counter	UGM FP inh
C=CCN(CC=C)c1nc2ccccc2nc1C(C#N)C(=O)OCCOC (configuration not stated)	57*	0	-3	-10	-6	1
Cc1cccn2c(=O)c3cc(C#N)c(=N)n(Cc4ccncc4)c3nc12	x	-6	x	-2	x	-2
O=C(N=c1nc2ccccn2s1)c1ccccc1	2	5	0	-4	32*	-1
COc1ccc(-c2cc3ncnc(Cl)c3s2)cc1	+	51	-1	0	16	1
COc1cc(OC)cc(C(=O)Nc2cccc3ccccc23)c1	-2	5	-5	-6	6	-2
N#Cc1nc(-c2ccc(OCc3ccccc3)cc2)oc1NCCN1CCOCC1	x	20	x	3	x	2
CC1(C(=O)NS(=O)(=O)c2ccc(C#N)cc2)CCN1C(=O)CC1CC1 (configuration not stated)	-3	x	0	x	6	x
COc1ccccc1NS(=O)(=O)c1cccc(NC(=O)Nc2ccc(Cl)cc2)c1	-2	-10	31*	-335	9	1
CCOC(=O)N1CCN(c2ncnc3c2[nH]c2ccc(OC)cc23)CC1	125*	-7	1	0	15	0
COc1ccc(/C=N/NC(=O)c2nc(-c3ccccc3)n(-c3ccccc3)n2)cc1OC	2	4	0	-1	37*	1
COc1cc(C(=O)NNC(=O)/C=C/c2ccccc2)cc(OC)c1OC	2	3	-2	-1	10	1
COc1ccc(-c2ccc(C(=O)Nc3ccccc3)c3occc23)c(C)c1	-2	x	-4	x	4	x
N#Cc1ccc(NC(=O)COC(=O)c2cccc(S(=O)(=O)N3CCCC3)c2)cc1	-3	x	-2	x	9	x
COc1ccc(NC(=O)/C(C#N)=C\c2ccc(OCc3ccc(C(=O)O)cc3)c(OC)c2)cc1	-1	0	-4	-2	18	1
COCCNC(=O)C1(C)Cc2c(-c3cccc(C(F)(F)F)c3)ccnc2O1 (configuration not stated)	-3	x	0	x	4	x
CC1(C)Cc2nc(Cl)c(C#N)cc2CO1	0	1	1	5	-1	0
CN1CC=C2C(C#N)=C(N)C(C#N)(C#N)[C@H](c3ccoc3)[C@H]2C1	61*	0	0	15	9	3
Cc1ccc(C)c(C(=O)CCC(=O)NNC(=O)c2cccs2)c1	-1	4	x	-6	0	-2
C[C@]12c3[nH]c4ccc(Cl)cc4c3CCN1C(=O)[C@@H](CC(=O)NCCN1CCOCC1)C[C@@H]2C(=O)N1CCCCC1	0	x	-1	x	1	x
Cc1cc(OC(C)C(=O)NCc2ccccn2)c2c(C)c(Cc3ccccc3)c(=O)oc2c1 (configuration not stated)	4	3	-2	-4	9	-2
COCCOC(=O)c1c(N)n(Cc2ccccc2)c2nc3ccccc3nc12	+	6	-11	-1	6	-1
O=c1c(-c2nc3ccccc3s2)cccn1Cc1ccccc1	194*	3	1	8	21	1
Cc1ccc(Cl)c(NC(=O)COC(=O)c2cc[n+]([O-])cc2)c1Cl	2	-7	-1	1	13	0
COc1ccc(/C=C2\SC(=O)N(CCNC(=O)C3=COCCO3)C2=O)cc1	2	-7	0	2	31*	-1
COc1ccc(C(=O)N/N=C/c2ccc(SC)cc2)cc1	-1	-2	0	-1	46*	-2
CN(C)CCCN1C(=O)c2cccc3cccc(c23)C1=O	34*	-5	-2	2	29	2
CC(=O)NCCNc1nc2cc(-c3ccc(C(=O)N4CCN(C)CC4)cc3)sc2c(=O)n1C	16	x	-2	x	25	x

Source: PubChem BioAssay
